Source: PubChem BioAssay (National Center for Advancing Translational Sciences (NCATS))
Compounds with a hit are over-represented: about 3.3% of the library has one in this group of screens.
AmpC no deterg: inhibitors of E. coli AmpC beta-lactamase without detergent. Potency, µM (titrated, usually from 57.1 µM), inactives show top-dose activity change, negative = inhibition, hits mostly inhibitors. P00811. hit rate 0.52% among 330,000. AmpC nitrocefin hydrolysis, absorbance 480 nm, 0.0001% Triton. AID 485341;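 also: plate controls were no compound for no effect and no enzyme for full effect; nearly all actives have a fitted effect of over 20% in size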
Target sequence (P00811 whole entry, looked up): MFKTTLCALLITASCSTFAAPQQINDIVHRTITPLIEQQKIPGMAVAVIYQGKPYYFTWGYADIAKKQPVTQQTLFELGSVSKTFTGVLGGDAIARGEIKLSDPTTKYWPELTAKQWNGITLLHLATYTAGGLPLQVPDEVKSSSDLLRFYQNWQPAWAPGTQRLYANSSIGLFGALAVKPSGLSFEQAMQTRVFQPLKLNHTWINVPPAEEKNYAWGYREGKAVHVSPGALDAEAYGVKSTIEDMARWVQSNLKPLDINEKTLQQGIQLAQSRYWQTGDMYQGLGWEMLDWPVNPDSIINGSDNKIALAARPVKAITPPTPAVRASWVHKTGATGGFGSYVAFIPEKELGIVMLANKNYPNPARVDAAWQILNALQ
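20 mM phosphate pH 7.0 + 0.01% (detergent screen) or 0.0001% Triton X-100; 5.3 nM AmpC reagent; cpd preinc 15 min RT; nitrocefin (800 uM stock) to start; A480 q20 s × 4 min; Activity was normalised to no-enzyme and no-compound control wells.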
Sm TGR block: blocks Schistosoma mansoni thioredoxin glutathione reductase; Q962Y6; purified TGR, DTNB reduction, TNB absorbance 405 nm; Potency, µM (series often up to 114 µM), without a hit: top-dose activity change, negative = inhibition, most hits filed as inhibitors; hit rate 3% among 360,000; AID 485364; also: nearly all actives have a fitted effect of over 60% in size
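First, TGR (20 nM dispensed) and NADPH were mixed with compound. Second, a 15 min room-temperature incubation followed. Third, further NADPH and then DTNB were added to start the reaction. Finally, TNB absorbance was monitored kinetically.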
AmpC inh detg: inhibitors of E. coli AmpC beta-lactamase with detergent. hit rate 0.041% among 370,000. AmpC hydrolysis of nitrocefin, absorbance 480 nm, 0.01% Triton. Potency, µM (doses to about 114 µM), for the others: top-dose activity change, negative = inhibition, usual class: inhibitors. P00811;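 also: 0% = no-compound wells and -100% = no-enzyme wells; nearly all actives have a fitted effect of over 25% in size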
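20 mM phosphate pH 7.0 + 0.01% (detergent screen) or 0.0001% Triton X-100; 5.3 nM AmpC reagent; cpd preinc 15 min RT; nitrocefin (800 uM stock) to start; A480 q20 s × 4 min; Activity was normalised to no-enzyme and no-compound control wells.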
The depositor's hits bear a star; ? = inconclusive; / = no result shown; [ ] = dose if it differs, or a comment. Calls follow the shape of the dose curve; as a rule, active = well fitted curve in the direction sought with a large enough effect; inconclusive = small, poorly fitted or top-dose-only effect, or another doubt; inactive = no such curve, though single readings can be large; an effect the other way counts as inactive or inconclusive. Unless noted, % is scaled to controls: 0 for no effect and ±100 for the full control effect; potency is read from the fitted curve at half-maximal effect.

SMILES | AmpC no deterg | Sm TGR block | AmpC inh detg
O=C(CCl)NCCN1C(=O)S/C(=C\c2cccnc2)C1=O | 1% | 40µM* | -8%
Cc1ccc(Nc2c3c(nc4nncn24)CCC3)cc1 | / | ? | 19%
CC(C)CC1NC(=O)N(CC(=O)Nc2ccccc2-c2ccccc2)C1=O (configuration not stated) | -6% | 2.2µM* | -3%
Oc1cc2c(cc1CN1CCc3ccccc3C1)OCO2 | -25% | 2.5µM* | 2%
CCn1c(C)c(C2N3CC4(C)CN2CC(CC)(C3)C4=O)c2ccccc21 (configuration not stated) | / | 4% | 16%
COc1ccc(/C=C2\C(=O)NC(=S)N(C)C2=O)cc1C | -18% | 7.1µM* | -4%
COc1ccc(Cl)cc1NS(=O)(=O)c1cccc(C(=O)NCC(c2ccco2)N(C)C)c1 (configuration not stated) | 125% | 13µM* | -12%
CCCCCCCC/C=C\CCCCCCCC(=O)O | -17% | 0% | -7%
O=C(c1ccc(CS(=O)(=O)c2ccc(Br)cc2)o1)N1CCN(c2ncccn2)CC1 | 3% | 50µM* | -11%
COc1ccc(C2CC(=O)Nc3c2c(C)nn3-c2nncc(-c3ccc(C)cc3)n2)c(OC)c1OC (configuration not stated) | / | -6% | ?
O=C(CCc1nnc(Cc2ccc3c(c2)OCO3)o1)NCc1nc2ccccc2s1 | 2% | 28µM* | 9%
CCCC[C@]12Cc3cc(OC)c(OC)cc3C(O1)c1c(cc(-c3ccccc3)oc1=O)O2 | -15%[11.4 µM] | -33%[22.9 µM] | -7%[22.9 µM]
COc1ccc(NC(=O)c2ccc(-c3nc(CSc4ccc(C)cc4)c(C)o3)cc2)cc1Cl | / | -7% | 2%
CCOc1ccc(C2SCC(=O)Nc3c2c(=O)[nH]n3C2CCCCCC2)cc1 (configuration not stated) | -33% | -26% | 3%
O=C1c2ccc([N+](=O)[O-])cc2NC(c2ccco2)N1/N=C/c1ccco1 (configuration not stated) | -36% | 40µM* | 3%
Cc1cc(N2C(=O)CC(N3CCN(c4ccc(C(=O)c5cccs5)cc4)CC3)C2=O)no1 (configuration not stated) | 0.5µM* | ? | 0%
O=C(CSc1nnc(Nc2ccccc2F)s1)NCc1ccco1 | -32% | 50µM* | -11%
CC(=O)C1=C(O)C(=O)N(CCc2ccccc2)C1c1ccccc1[N+](=O)[O-] (configuration not stated) | -16% | -23% | -5%
O=C(CCCn1c(=O)c2ccccc2n(Cc2cccc(F)c2)c1=O)NCc1ccccc1Cl | / | 9% | 15%
CCSC1=C(C#N)C(c2cccs2)C(C(=O)OC)=C(C)N1 (configuration not stated) | -17% | -4%[11.4 µM] | -15%
CCc1ccccc1N(C)C(=O)Cn1cnc2sc(C)c(S(=O)(=O)N3CCN(c4ncccn4)CC3)c2c1=O | / | -3% | 17%
O=C(C1CCCCC1)N(Cc1cccnc1)c1nc2ccc(Cl)cc2s1 | / | -3% | 4%
CCN1C(=O)c2cccc3cccc1c23 | -12% | 11µM* | 6%
COc1cccc(C2=NOC(C(=O)N3CCN(c4ccccc4)CC3)C2)c1OC (configuration not stated) | 25% | 5% | ?
CC(C)CC(=O)NC(=S)Nc1cccc(NC(=O)c2ccccc2Cl)c1 | -39% | ? | -1%
SMILES | AmpC no deterg | Sm TGR block | AmpC inh detg
CCOc1ccc(N(CC(=O)NCc2ccco2)S(C)(=O)=O)cc1 | -5% | 50µM* | 0%
Cc1ccc(N2C(=O)NC(=O)/C(=C\C=C\c3ccco3)C2=O)cc1C | -40% | 25µM* | -4%
Cc1ccc(C(=O)NC(NC(=S)Nc2ccc(S(N)(=O)=O)cc2)C(Cl)(Cl)Cl)cc1 (configuration not stated) | -28% | 3% | ?
O=C(C1CCN(S(=O)(=O)c2cccc3nonc23)CC1)N1CCN(c2ccccc2)CC1 | / | -3% | 20%
COC(=O)c1ccccc1NC(=O)CSc1c2c(nc3ccc(Cl)cc13)CCCC2 | / | 5% | 0%
COC(=O)c1sc2cc(=O)n(-c3cccc(C(F)(F)F)c3)nc2c1O | -12% | -1% | ?
Fc1ccc(NC(=S)Nc2ccccc2OC(F)F)cc1Cl | -24% | -32% | -3%
CC(C)c1cc2c(c(O)c1O)[C@@]13CCCC(C)(C)C1CC2OC3=O (some centres not stated) | -46% | 2.8µM* | ?
O=C(NCCO)Nc1ccc2nc(-c3ccco3)c(-c3ccco3)nc2c1 | 47% | / | -11%
CCn1c(=O)cc(SCC(=O)NCc2ccc(F)cc2Cl)c2ccccc21 | / | 7% | 19%
CN1c2ccccc2N(C)C1c1ccc2c(c1)OCO2 | 0% | -2% | ?
CCOC(=O)/C(=N/Nc1ccc(OC)cc1)N1CCCc2ccccc21 | -2% | -26% | -9%
